Each structure is given as a SMILES string. This is part of a sample that, as a whole, favours compounds with a hit. Of some 83,000 tested, about 20% had one in any assay.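 Single-concentration screen, 48 h exposure, 96-well plates. Endpoint: percent growth. Below 10 = active.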 Unmarked numbers belong to inactive results. Calls of active or inactive are those of the source.

Experiment in all cases: NCI-60 one-dose screen, 48 h (100 = growth as untreated, 0 = no growth, -100 = all killed)
What all share (settings): 10 µM unless noted

The test system of assay [1] is SR leukemia.
Assay [2] concerns RPMI-8226 leukemia.
For assay [3], the system named is OVCAR-8 ovarian.
In assay [4] the test system is OVCAR-5 ovarian.
Assay [5] has as its system OVCAR-4 ovarian.
Assay [6] deals with SK-OV-3 ovarian.
Assay [7] concerns IGROV1 ovarian.
The subject of assay [8] is OVCAR-3 ovarian.
Assay [9] deals with HS 578T breast.
Assay [10] has as its system NCI/ADR-RES ovarian.
Assay [11] has as its system T-47D breast.
The test system of assay [12] is BT-549 breast.
Assay [13] deals with MDA-MB-435 melanoma.
Assay [14] has as its system SW-620 colon.
In assay [15] the test system is MCF7 breast.
The test system of assay [16] is HCT-116 colon.
Assay [17] concerns HCC-2998 colon.
Assay [18] concerns KM12 colon.

In the case of `N#Cc1c(N)nc(N)nc1Nc1ccc(Br)cc1`, the growth is 102% in [1]; 97% in assay [2]; 101% in assay [3]; 115% in [4]; 94.5% in assay [5]; 108% in assay [6]. Besides, the growth in [7] was 47%; in assay [8], 97.6%; in assay [9], 70.1%; in assay [10], 104%; in assay [11], 71.4%; in [12] it was 86.2%. Moreover, the growth in assay [13] was 104%; in assay [14], 105%; in assay [15], 61.6%; in assay [16], 137%; in assay [17], 110%; in [18], 93.9%.
Consider `NS(=O)(=O)c1ccc(-n2ncc3c(=O)[nH]c(CN4CCN(c5cc6c(cc5F)c(=O)c(C(=O)O)cn6C5CC5)CC4)nc32)cc1`, for which the growth in assay [1] is 97.2%; in [2], 105%; in assay [3], 97.8%; in assay [4], 97.6%; in [5], 104%; in assay [6], 107%. The growth in [7] is 92.8%; in assay [8], 107%; in [9] it was 97.8%; in [10], 94.4%; in assay [11], 106%; in [12], 68.9%. The growth in assay [13] is 99.9%; in assay [14], 98.8%; in assay [15], 94.9%; in assay [16], 100%; in assay [17], 93.9%; in assay [18], 102%.
Take `COc1ccc(CN2C(=O)/C(=C\c3cc(OC)c(OC)c(OC)c3)c3cc(OC)ccc32)cc1`: the growth is -31.1% (active) in assay [1]; -35.9% (active) in [2]; -43.2% (active) in assay [3]; 15% in [4]; 27.2% in assay [5]; 7.88% (active) in assay [6]. Also, the growth was -9.32% (active) in [7]; -10.8% (active) in assay [8]; 9.55% (active) in assay [9]; 6.96% (active) in [10]; -0.59% (active) in [11]; 27.1% in [12]. Also, the growth in [13] was -0.0336% (active); in assay [14] it was -64.1% (active); in [15], 7.67% (active); in [16], -79.6% (active); in [17] it was 74.1%; in [18], -86% (active).
With `COCCOC(=O)C1=C(C)NC(=S)NC1c1ccc2c(c1)OCO2` (centres undefined), the growth in assay [1] was 95.5%; in assay [2] it was 105%; in [3], 102%; in assay [4] it was 109%; in assay [5], 103%; in assay [6], 103%. For the same compound, the growth was 105% in [7]; 111% in [8]; 104% in [9]; 103% in assay [10]; 94.8% in assay [11]; 109% in assay [12]. In addition, the growth in [13] is 104%; in [14] it was 106%; in assay [15], 89.6%; in assay [16], 103%; in assay [17], 109%; in [18] it was 100%.
Take `CC[C@H](Nc1ncnc(N)c1C(N)=O)c1nc2cccc(NCc3ccc(C(=O)NO)cc3)c2c(=O)n1-c1ccccc1`: the growth was 12% in assay [1]; 51% in assay [2]; 69.4% in assay [3]; 95.5% in assay [4]; 99% in [5]; 91.9% in [6]. Moreover, the growth in assay [7] is 71%; in [8], 73.1%; in assay [9], 69.7%; in [10], 106%; in [11], 42.1%; in assay [12], 88.6%. The growth in assay [13] was 81.8%; in assay [14] it was 66.8%; in assay [15] it was 82.8%; in [16] it was 67%; in assay [17], 86.1%; in assay [18], 89.6%.
On to `CCN(CC)CC(C)Nc1ccc([N+](=O)[O-])c2sc3ccccc3c(=O)c12` (centres undefined), for which the growth was -32.3% (active) in [1]; -29.7% (active) in assay [2]; 24.6% in assay [3]; 53.9% in [4]; 32.9% in [5]; 33.8% in assay [6]. Moreover, the growth in [7] was 22.3%; in assay [8], 36.6%; in [9] it was 27.7%; in [10], 34.7%; in [11], 31.2%; in [12] it was 60.4%. Besides, the growth in assay [13] was 24.1%; in assay [14] it was 19.1%; in [15], 7.9% (active); in assay [16], 24.5%; in assay [17], 41.3%; in [18], 29.2%.
`CCOC(=O)c1c2c(n3ccc(NC(=O)CCN(CC)CC)cc13)C(=O)c1ncccc1C2=O`: the growth in [1] is -2.86% (active); in assay [2], 51.2%; in [3] it was 57.4%; in assay [4], 90.5%; in assay [5], 63.8%; in assay [6] it was 36.2%. Moreover, the growth in assay [7] was 47.3%; in assay [8] it was 74.7%; in assay [9], 60.8%; in assay [10], 60.2%; in assay [11], 55.9%; in assay [12] it was 75.9%. For the same compound, the growth is 32.7% in [13]; 49.3% in [14]; -8.59% (active) in [15]; 49.3% in assay [16]; 83.1% in assay [17]; 63.5% in [18].
Regarding `COc1ccc(-c2cc(-c3cccnc3)nc3sc4c(=O)n(-c5ccc(C)cc5)cnc4c23)cc1OC`, the growth in [1] was 96.1%; in assay [2], 97.6%; in assay [3], 101%; in assay [4] it was 86.7%; in assay [5] it was 92.3%; in assay [6], 99.2%. In addition, the growth in [7] is 106%; in assay [8], 98.8%; in assay [9], 87.2%; in assay [10], 103%; in assay [11], 98.7%; in assay [12], 100%. Further, the growth in [13] was 98.7%; in assay [14], 96.2%; in assay [15], 97%; in assay [16] it was 99.1%; in assay [17], 109%; in assay [18], 101%.

The values are drawn from PubChem BioAssay (NCI).
